Assay outcomes from PubChem.
CHRM1 antagonist: antagonists of human M1 muscarinic receptor; inhibition, % at 3 µM; AID 588852; P11229; 1.3% of 360,000 active; CHO-K1 hM1, Fluo-8 calcium fluorescence, ACh EC80 antagonist;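 active means percent inhibition above its own plate's cutoff, namely the mean of that plate's compound wells plus 3 SD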;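 further: peak over basal fluorescence ratio during 140 s after agonist addition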
Target sequence (P11229 whole entry, looked up): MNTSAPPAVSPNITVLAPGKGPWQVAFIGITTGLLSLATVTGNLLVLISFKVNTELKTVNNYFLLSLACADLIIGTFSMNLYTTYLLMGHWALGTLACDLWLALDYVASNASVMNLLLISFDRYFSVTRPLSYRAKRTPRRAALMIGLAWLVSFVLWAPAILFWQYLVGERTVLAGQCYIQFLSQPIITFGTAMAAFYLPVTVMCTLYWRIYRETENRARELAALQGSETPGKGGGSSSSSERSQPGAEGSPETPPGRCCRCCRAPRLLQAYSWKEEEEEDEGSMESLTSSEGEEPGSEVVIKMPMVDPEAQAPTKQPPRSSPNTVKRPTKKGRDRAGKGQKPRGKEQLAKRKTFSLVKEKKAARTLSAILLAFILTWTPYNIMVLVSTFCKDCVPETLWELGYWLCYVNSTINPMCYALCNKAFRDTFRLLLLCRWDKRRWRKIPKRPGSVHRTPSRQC
M1 ag parental: M1 agonist counterscreen hit in parental CHO-K1 cells; Fluo-8 calcium fluorescence; scaled to maximal ATP response, vehicle zero; activation, % at 3 µM; 0.48% of 360,000 active; AID 602248; in the data active means activation above about 15%;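 further: untransfected CHO-K1 host cells lacking M1 receptor as counterscreen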
CHO-K1 Ca antag: M1 antagonist counterscreen hit in parental CHO-K1 cells; ATP-induced calcium, Fluo-8 fluorescence; inhibition, % at 3 µM; 0.6% of 360,000 active;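 active means inhibition above a per-plate cutoff, the plate's mean sample inhibition plus 3 SD, cut at about 24% in these data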
CHRM1 agonist: activates human CHRM1 receptor; P11229; CHO-K1 hM1, Fluo-8 calcium fluorescence, agonist mode; 0% DMSO, 100% acetylcholine EC100; activation, % at 3 µM; 0.33% of 360,000 active; AID 588814;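 active means activation above the run's mean compound activation plus 3 SD, cut at about 16% in these data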;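 further: peak over basal fluorescence ratio within a 140 s kinetic read after compound addition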
M1 PAM parental: M1 PAM counterscreen hit in parental CHO-K1 cells. ATP EC20, Fluo-8 calcium fluorescence; 0% at ATP EC20, 100% at ATP max. activation, % at 3 µM. 0.02% of 360,000 active. AID 602247;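 active means activation above the run cutoff, the mean activation of all test compounds plus 3 SD, cut at about 40% in these data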;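 further: peak over basal fluorescence ratio in a 140 s read after ATP addition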
M1 PAM: positive allosteric modulators of human M1 muscarinic receptor. CHO-K1 hM1, Fluo-8 calcium fluorescence, ACh EC20; 0% = ACh EC20, 100% = maximal ACh. activation, % at 3 µM. 0.088% of 360,000 active. AID 588819; in the data active means activation above about 19%, passing the limit was not always enough
Of the large screens only hits and unclear results are named; the others gave an inactive call; ! = repeats disagree. In the library only some 2.4% were active in any assay of this set; here they are far more common.

Cc1ccc2c(c1)cc1c(=O)n(CC(=O)N3CCC4(CC3)OCCO4)nc(C)n12	none
Cc1[nH]c2ccc(OC(F)(F)F)cc2c1CCNCc1ccc(Cl)cc1	none
CCOC(=O)[C@]12Cc3cc(C)ccc3[C@H]1N(C1CCCCC1)C(=O)c1cc(OC)ccc12	CHO-K1 Ca antag 25 (no result: CHRM1 antagonist, CHRM1 agonist, M1 PAM)
CCOC(=O)C(O)(c1ccc(NC(=S)NC(=O)c2ccc(Cl)cc2Cl)cc1)C(F)(F)F (stereo not given)	CHRM1 agonist 21
COc1cccc(CNC2CN3CCC2CC3)c1OC (stereo not given)	CHRM1 antagonist 73
O=c1[nH]c(=O)n(C2CCCCC2)c(O)c1/C=C/C=Nc1ccccc1	M1 ag parental 18, CHRM1 agonist 18
COCCO[C@H]1CCC2C3CC=C4C[C@@H](O)CC[C@]4(C)C3CC[C@@]21C (stereo not given in full)	none
CN(C)CC#CCn1c2ccccc2c2ccccc21	none
CCCCc1nc(N2CCNCC2)c(C#N)c2c1CSC(C)(C)C2	CHRM1 antagonist 54
Cn1c(O)c(/C=C/C=Nc2ccccc2)c(=O)n(C)c1=S	CHRM1 antagonist 34, M1 ag parental 28, CHRM1 agonist 58
CC(CC(C#N)(c1ccccc1)c1ccccc1)N(C)C (stereo not given)	CHRM1 antagonist 102
CC1(C(O)(C#CCN2CCCCC2)c2ccccc2)CCCC1 (stereo not given)	CHRM1 antagonist 100
COC(=O)C1=C(c2ccc(OC)c(OC)c2)C[C@@H]2CC[C@H]1N2C(=O)NCC1CC1	none
COC(=O)C1=C(c2ccc(OC(F)(F)F)cc2)C[C@@H]2CC[C@H]1N2C(=O)NC1CCCCC1	none
CCN(CC)c1ccc(CNCCc2ccc(F)cc2)cc1	CHRM1 antagonist 30
O=C(O)c1ccccc1-c1ccc(C=C2C(=O)N(c3ccccc3)C(=S)N(c3ccccc3)C2=O)o1	none
CCOC(=O)C(O)(c1ccc(NC(=S)NC(=O)c2ccc(Cl)cc2Cl)c(C)c1)C(F)(F)F (stereo not given)	CHRM1 antagonist 49, CHRM1 agonist 22
COc1cccc(N2CCN(Cc3ccc(Cl)cc3)CC2)c1	none
Cc1[nH]c2ccc(OC(F)(F)F)cc2c1CCNCc1cccc([N+](=O)[O-])c1	M1 ag parental 35
Cc1ccc(CC(=O)N2CCN(Cc3ccccc3)CC2)cc1	none
CS(=O)(=O)NNP(=O)(NNS(C)(=O)=O)NC(=O)c1ccc(Br)cc1	none
CN1CCC2(CC1)N=C(c1ccc(F)cc1)C(=S)N2	CHRM1 antagonist 26
COc1ccc(SCC2CN(C)CCC2c2ccc(F)cc2)cc1 (stereo not given)	none
O=C1NC(=O)C(CCc2ccncc2)(CCc2ccncc2)C(=O)N1CCc1ccccc1	M1 ag parental 17
CCCCCSc1cc(OC)c(CCN(C)C)cc1OC	CHRM1 antagonist 49
COc1ccc(-n2c(O)c(/C(C)=N/Nc3ccccc3)c(=O)[nH]c2=O)cc1	none
CCOc1cccc(CNCCc2c(C)[nH]c3ccc(OC(F)(F)F)cc23)c1O	CHRM1 antagonist 37, M1 ag parental 37, CHO-K1 Ca antag 53
O=C1NC(=O)N(c2ccccc2)C(=O)/C1=C/c1ccc(Sc2ccccc2)o1	none
N#CC(C#N)=NNc1ccc(-n2ccc(C(F)(F)F)n2)cc1	none
CCOC(=O)C(O)(c1ccc(NC(=O)Oc2ccccc2)cc1)C(F)(F)F (stereo not given)	none
COc1ccc(CC(=O)C2C(=O)N(C)c3ccccc32)cc1OC (stereo not given)	none
CC1CN1P(=O)(Oc1ccccc1)N1CC1C (stereo not given)	none
S=C(NCCc1ccccc1)N1Cc2ccc(Br)cc2-n2nncc2C1	none
CN(N)N=Nc1nc2c([nH]1)c(=O)n(C)c(=O)n2C	none
Cc1cc(C)n(-c2ccc(NN=C(C#N)C#N)cc2)n1	M1 ag parental 21
COC(=O)C(O)(c1ccc(NC(=S)NC(=O)c2ccc(Cl)cc2Cl)c(C)c1)C(F)(F)F (stereo not given)	none
COc1cccc(C2CCN(C)C2)c1 (stereo not given)	CHRM1 agonist 29
CCC1(C2=NCCN2)Cc2ccccc2O1 (stereo not given)	none
COC(=O)C1=C(c2ccc(OC)c(OC)c2)C[C@@H]2CC[C@H]1N2C(=O)NC1CCCCC1	none
S=C(NCCc1ccccc1)N1Cc2cc(Br)ccc2-n2nncc2C1	CHO-K1 Ca antag 27
CCC(C)N1CCN(C(=O)Cc2ccccc2)CC1 (stereo not given)	CHRM1 antagonist 41, CHO-K1 Ca antag 25
CCOc1cc2c(cc1OCC)-n1cccc1C(c1ccccc1F)NC2 (stereo not given)	none
COCC(=O)N1Cc2ccccc2-n2nncc2C1	none
O=C1NC(=O)N(c2cccc(Cl)c2)C(=O)/C1=C\c1ccc(Sc2nc3ccccc3[nH]2)o1	M1 ag parental 27, CHRM1 agonist 24
CCCCCCn1c(O)c(C=Nc2c(C)n(C)n(-c3ccccc3)c2=O)c(=O)[nH]c1=O	CHRM1 antagonist 47
COc1cccc(C2(O)CCN(Cc3ccncc3)CC2)c1	CHO-K1 Ca antag 24
NCCc1ccc(OCc2ccccc2)c(OCc2ccccc2)c1	M1 ag parental 16
COc1ccc(-n2c(O)c(/C(C)=N/N3CCCCCC3)c(=O)[nH]c2=O)cc1	M1 PAM 34
ClC1C(Cl)C(Cl)C(Cl)C(Cl)C1Cl (stereo not given)	CHRM1 agonist 47!
CCOc1ccc(-c2c(C)n(-c3ccc(OCC)cc3)c3[n+]2CCCCC3)cc1	CHO-K1 Ca antag 40
COC(=O)C(O)(c1ccc(NC(=O)NC2CCCCC2)cc1)C(F)(F)F (stereo not given)	none
CCCC[N+]1(C)[C@@H]2CC(OC(=O)[C@H](CO)c3ccccc3)C[C@H]1[C@@H]1O[C@@H]12 (stereo not given in full)	CHRM1 antagonist 98
COc1ccc(-n2c(O)c(/C=C/C=Nc3ccccc3)c(=O)[nH]c2=O)cc1	M1 ag parental 23, CHRM1 agonist 22
CCOC(=O)c1cccc(C2=C(CNC(C)=O)[C@H]3CC[C@@H](C2)N3Cc2ccccc2)c1	CHRM1 antagonist 31
Cc1ccc(S(=O)(=O)N(C)C)cc1NC(=O)C(C)[N+]12CCN(CC1)CC2 (stereo not given)	none
N#Cc1c(N2CCNCC2)nc(-c2ccco2)c2c1CCCC2	none
